Measurements from PubChem BioAssay AID777 (Sanford-Burnham Center for Chemical Genomics, 2007).
The campaign covered roughly 96,000 compounds. About 19,000 (20%) were called active.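 The calls were made as follows: active = blocking of liver enzyme CYP2C9 beyond about 50% at 5 µM (limit read from the data); inactive = the rest.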 These entries were drawn from the full list.

Biological target: Cytochrome P450 2C9 (Homo sapiens) (UniProt P11712)
Experiment: blockers of cytochrome P450 2C9 activity – biochemical, luminescence, ADME assay, primary screen (AID 777)
Conditions: CYP2C9 Supersomes, luciferin-H conversion, at 5 µM, stronger effect = higher value

Cytochrome P450 2C9 (Homo sapiens), sequence (P11712 whole entry, looked up): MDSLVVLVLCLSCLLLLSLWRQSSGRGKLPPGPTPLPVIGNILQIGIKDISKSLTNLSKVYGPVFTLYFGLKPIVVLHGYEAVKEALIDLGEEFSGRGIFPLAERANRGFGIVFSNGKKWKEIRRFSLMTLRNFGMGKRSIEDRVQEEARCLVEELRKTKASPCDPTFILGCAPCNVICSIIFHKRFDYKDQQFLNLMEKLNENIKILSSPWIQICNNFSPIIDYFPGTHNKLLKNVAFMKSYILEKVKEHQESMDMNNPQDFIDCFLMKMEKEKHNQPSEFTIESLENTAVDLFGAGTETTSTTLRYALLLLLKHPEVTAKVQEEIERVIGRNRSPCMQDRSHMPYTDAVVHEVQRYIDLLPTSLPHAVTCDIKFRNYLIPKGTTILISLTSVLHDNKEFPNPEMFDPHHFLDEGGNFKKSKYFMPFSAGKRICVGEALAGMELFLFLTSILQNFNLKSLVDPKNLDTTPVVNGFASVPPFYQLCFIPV

inhibition, inactive:
O=c1c2ccccc2c(-c2ccc(Br)cc2)nn1Cc1ccccc1 21.5%, Cc1ccc(Cn2c(C)nc3c(c2=O)c2nc4ccccc4nc2n3Cc2ccco2)cc1 47.7%, CC(C)(C)c1cc(CN2CCN(CCC#N)CC2)cc(C(C)(C)C)c1O 4.9%, O=C(c1c(Cl)nc2sccn12)N1CCCc2ccccc21 28.1%, Cc1nonc1NC(=O)c1ccccc1Br -27.2%, CCC(=O)Nc1ccccc1N1CCN(S(C)(=O)=O)CC1 -0.9%, CC(C)Oc1ccc(C(=O)Nc2cc(=O)n(C)c(=O)n2C)cc1 10.6%, OC1CN=C2Sc3ccccc3N2C1 (stereo not drawn) -6.8%, Cc1nc2c(-c3ccc(F)cc3)c(C)nn2c(C)c1CCC(=O)NCc1ccco1 24.9%, COc1ccc(Cl)cc1C(=O)NCC#N -80.7%, O=C(CC1Oc2ccccc2NC1=O)NCCCN1CCN(Cc2ccccc2)CC1 (stereo not drawn) -28.8%, O=C(Nc1ccc(Cl)cn1)c1cnn2cccnc12 11.4%, COc1ccc(NC(=O)c2ccc(OC)cc2)cc1 -13.7%, Cc1ccc(C(C)C)c(OCc2nnc(SCC(=O)Nc3nccs3)n2C)c1 3.8%, Cc1oc2nc(SCC(=O)NCc3cccnc3)nc(N)c2c1C 14.4%, Cc1ccc(S(=O)(=O)N2CCN(C(=O)CCC(=O)NC3CCCc4ccccc43)CC2)cc1 (stereo not drawn) 32.1%, Cn1c(=O)c2c(nc(NCCc3ccccc3)n2Cc2ccccc2)n(C)c1=O 5.6%, c1ccc(-n2nnnc2NC2CCCCCC2)cc1 24%, Cc1ccc(C(=O)N(CN2CCCC2=O)c2ccc(F)cc2)cc1 -20%, COc1ccc(CCn2c(=N)c(C(=O)NCc3ccco3)cc3c(=O)n4cccc(C)c4nc32)cc1 14.3%, O=C(NCc1ccc(Cl)cc1)c1cc2c(nc3sccn32)s1 17.9%, CCCNC(=O)c1c(N)n(-c2ccc(S(N)(=O)=O)cc2)c2nc3ccccc3nc12 -2.9%, CCOC(=O)/C(C#N)=C/c1ccc(OCC(=O)Nc2ccccc2)c(OC)c1 14.7%, NNC(=O)C1CCCn2c1nc1sc3c(c1c2=O)CCCC3 (stereo not drawn) 21.6%, CN(C(=O)CSc1nc(C2CC2)nc2ccccc12)c1nc(-c2ccccc2)cs1 39.9%, CSC1=NCCN1C(=O)c1ccc(S(=O)(=O)N2CCOCC2)cc1 0.8%, CC(C)OC(=O)CN1C(=O)c2ccccc2C1=O 4.9%, Cn1c(CO)cnc1SCc1ccccc1 3.4%, CCCc1nnc(NC(=O)c2cc(OC)cc(OC)c2)s1 21.7%, Cn1c(C(=O)NCCCN2CCN(c3cccc(Cl)c3)CC2)cc2c(=O)n(C)c3ccccc3c21 22.8%, C=CCOc1ccc(C2/C(=C(\O)c3c(C)[nH]c(C(=O)OC)c3C)C(=O)C(=O)N2CCN(C)C)cc1 (stereo not drawn) -6.1%, CCOC(=O)c1c(C)[nH]c(C)c1C(=O)CSc1nc(N)cc(N)n1 -35.6%, O=c1c2ccccc2nc(N/N=C/c2ccccc2)n1O -1.4%, S=C(NCc1ccc(Cl)cc1)NC12CC3CC(CC(C3)C1)C2 49.3%, COc1ccc(Cc2nnc(SC)[nH]c2=O)cc1 37.8%, CCOC(=O)CN1C(=O)C(=O)c2cc(C)ccc21 8.3%, Cc1cc(C(F)(F)F)n2ncc(-c3ccccc3)c2n1 0.4%, COc1cccc2cc(C(=O)N(C)C)c(=O)oc12 -103%, Cc1cccc(C)c1NC(=O)CCCSc1nnc(-c2ccco2)n1-c1ccccc1 25.6%, CC(C)C(c1nnnn1C1CCCC1)N1CCN(c2ccccc2F)CC1 (stereo not drawn) 8.2%, CCCCc1nc2c(=O)[nH]c3ccccc3c2o1 -4.4%, COc1cccc(OCCOc2cccc(/C=N/n3cnnc3)c2)c1 40%, COc1ccc(Cn2c(C)c(C)c(C#N)c2NC(=O)Nc2ccc(F)cc2)cc1 13.6%, CCn1c(SCC(=O)Nc2nccs2)nnc1-c1ccncc1 28%, O=C(Nc1nccs1)C1CCN(S(=O)(=O)c2ccc(Cl)c(C(F)(F)F)c2)CC1 -45.5%, Cc1ccc2nc(NC(=O)C3CCN(S(=O)(=O)c4ccc5c(c4)oc(=O)n5C)CC3)sc2c1 -47.7%, O=C(Nc1ccc2oc(-c3ccc4ccccc4c3)nc2c1)c1cccs1 27.5%, O=C(Nc1cccc2ncccc12)C(Cl)(Cl)Cl 49.6%, CCCCn1nc(C(=O)N2CCc3ccccc32)c2ccccc2c1=O 41%, Nc1ccc(-c2sc(N)nc2-c2ccccc2)cc1 12.4%

inhibition, active:
Cc1ccc(NC(=O)CN2CCc3ccccc3C2)cc1 87.4%, O=C1Nc2ccc(Br)cc2/C1=N/N=C/C1=C(N2CCOCC2)C(=C\c2ccccc2)/CC1 84.9%, O=C(NCc1ccco1)c1ccc(Cn2c(=O)c3sccc3n(Cc3ccc(F)cc3)c2=O)cc1 79.7%, COc1ccc(C)c(Cn2c(-c3nonc3N)nc3ccccc32)c1 51.8%, Cc1ccc(C2CC(=O)NC(SCC(=O)OCc3ccccc3)=C2C#N)o1 (stereo not drawn) 97%, Cc1cc(C)n(C(=O)c2ccc(S(=O)(=O)N3CCCC3)cc2)n1 86.9%, N#Cc1c(/N=C/N2CCCC2)oc(-c2ccccc2)c1-c1ccccc1 79.9%, CCCOc1ccc(C2c3c(oc4cc(C)c(C)cc4c3=O)C(=O)N2CCCN2CCOCC2)cc1 (stereo not drawn) 90.7%, Cc1nc2nc3c(cn2n1)C(=O)CC(c1ccccc1)C3 (stereo not drawn) 65.6%, O=C1[C@@H]2C(Cc3ccc(O)cc3)NC3(C(=O)Nc4ccc(F)cc43)[C@@H]2C(=O)N1c1ccc(F)cc1 (stereo partly drawn) 50.6%, Cc1c(C(=O)OC(C)C)sc(NC(=O)c2cccnc2)c1C#N 95.4%, Cc1ccccc1CSCCNC(=O)c1ccc(N(C)S(=O)(=O)c2ccccc2)cc1 94.3%, COc1ccc(NCc2nnc(SCc3ccccc3)n2-c2ccc(OC)cc2)cc1 59.6%
